“And” between values parts separate entries of the source, which are not always exact repeats. Equal entries are not always repeated. Inconclusive results are not listed. Some structures have more than one record in an assay (separate samples or runs), and their calls can disagree. The source made the active and inactive calls. How the source made its calls, unless noted: active means hit-call score of the fitted dose curve at least 0.9, where 1 is the maximum; inconclusive means response in the unintended direction; inactive means score below 0.9.

Sequence of Broad substrate specificity ATP-binding cassette transporter ABCG2 (Homo sapiens) (Q9UNQ0 whole entry, looked up): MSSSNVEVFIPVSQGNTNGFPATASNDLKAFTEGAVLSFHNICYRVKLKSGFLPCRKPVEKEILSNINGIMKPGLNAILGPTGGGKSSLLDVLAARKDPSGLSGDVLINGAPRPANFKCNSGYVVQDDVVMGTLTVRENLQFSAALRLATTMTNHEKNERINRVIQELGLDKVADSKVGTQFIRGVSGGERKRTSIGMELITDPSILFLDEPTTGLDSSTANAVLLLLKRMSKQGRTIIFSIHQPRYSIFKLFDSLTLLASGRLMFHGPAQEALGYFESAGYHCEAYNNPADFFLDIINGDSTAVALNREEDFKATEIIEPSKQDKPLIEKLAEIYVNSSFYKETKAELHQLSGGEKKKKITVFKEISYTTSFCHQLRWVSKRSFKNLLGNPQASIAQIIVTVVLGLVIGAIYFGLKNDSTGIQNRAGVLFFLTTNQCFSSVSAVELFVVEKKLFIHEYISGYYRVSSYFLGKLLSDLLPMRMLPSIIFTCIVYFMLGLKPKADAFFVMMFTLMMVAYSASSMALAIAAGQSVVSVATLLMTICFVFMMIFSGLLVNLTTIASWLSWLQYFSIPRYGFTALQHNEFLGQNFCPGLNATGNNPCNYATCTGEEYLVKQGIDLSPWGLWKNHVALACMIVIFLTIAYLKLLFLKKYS

Read-out in the first assay: matrix metalloproteinase-1 (MMP1), MMP1 (gene 4312)
Kind of assay: LTEA_HepaRG_MMP1: Life Technologies and Expression Analysis (LTEA) Assay for matrix metalloproteinase-1 (MMP1) using HepaRG (AID 2283658; active means hit-call score of the fitted dose curve at least 0.9, where 1 is the maximum; inactive means score below 0.9). The note with it: mRNA level, 48 h; actives raise or lower the signal. In short, it runs like this: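 MMP1 transcript read by TaqMan qRT-PCR (Fluidigm array) after 48 h chemical exposure of HepaRG cells in serum-free induction medium. Eight-point half-log series, top 100 uM, 0.5% DMSO vehicle. Bidirectional curve fit against DMSO baseline.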
For the molecule `C=CC1(C)OC(=O)N(c2cc(Cl)cc(Cl)c2)C1=O` (stereo unspecified), the molecule was called inactive.

The term AC50 denotes the midpoint of the concentration-response curve, whichever way the signal moves. For `OC(c1ccc(Cl)cc1)(c1cncnc1)c1ccccc1Cl` (stereo unspecified), the AC50 is 59.8 µM (active).

For the molecule `CO/C=C(/C(=O)OC)c1ccccc1Oc1cc(Oc2ccccc2C#N)ncn1`, the molecule was classed as inactive.

Read-out in another assay: Broad substrate specificity ATP-binding cassette transporter ABCG2 (Homo sapiens) (UniProt Q9UNQ0)
Kind of assay: CLD_ABCG2_6hr: CellzDirect (CLD) Gene Expression Assay for ABC Transporter (ABCG2) at 6 hours (AID 2283660).
Details: not given
An outline of the steps:
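Primary human hepatocytes dosed daily with chemicals at multiple concentrations (0.2% DMSO vehicle), harvested 6 h after dosing. ABCG2 mRNA induction read by quantitative nuclease protection assay (qNPA) chemiluminescence; gain of signal fitted against DMSO baseline.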
As to `CC(C)Oc1cc(-n2nc(C(C)(C)C)oc2=O)c(Cl)cc1Cl`, the molecule was classed as inactive.

On to `O=C(Nc1ccccc1)Nc1ccnc(Cl)c1`, for which the molecule was called inactive.

In the case of `COC(=O)c1ccccc1C(=O)OC`, the molecule was called inactive.

For the molecule `Cc1c(F)c(F)c(COC(=O)C2C(/C=C(\Cl)C(F)(F)F)C2(C)C)c(F)c1F` (stereo unspecified), the call was inactive.

Take `C=CCC1=C(C)C(OC(=O)C2C(C=C(C)C)C2(C)C)CC1=O` (stereo unspecified): the call was inactive.

For the molecule `Cc1cc(Cl)ccc1OCC(=O)O`, the molecule was called inactive.

Consider `OC(c1ccc(Cl)cc1)(c1cncnc1)c1ccccc1Cl` (stereo unspecified), for which the molecule was called inactive.

Regarding `Fc1ccc(Oc2ccnc3cc(Cl)cc(Cl)c23)cc1`, the result was inactive.

For the molecule `C=CCC1=C(C)[C@@H](OC(=O)[C@@H]2[C@@H](C=C(C)C)C2(C)C)CC1=O`, the result was inactive.

As for `C#CCOS(=O)OC1CCCCC1Oc1ccc(C(C)(C)C)cc1` (stereo unspecified), the molecule was called inactive.

On to `CS/C(C)=N/OC(=O)N(C)SN(C)C(=O)O/N=C(\C)SC`, for which the result was inactive.

Consider `CCNc1nc(Cl)nc(NC(C)C)n1`, for which the outcome was inactive.

Take `CC1COC(Cn2cncn2)(c2ccc(Oc3ccc(Cl)cc3)cc2Cl)O1` (stereo unspecified): the result was inactive.

On to `COc1nc(C)nc(NC(=O)NS(=O)(=O)c2ccccc2Cl)n1`, for which the molecule was called inactive.

As for `CCCCNC(=O)n1c(NC(=O)OC)nc2ccccc21`, the outcome was inactive.

Turning to `COP(=S)(OC)Oc1nc(Cl)c(Cl)cc1Cl`, the call was inactive.

Turning to `COc1nc(C)nc(NC(=O)NS(=O)(=O)c2ccccc2CCC(F)(F)F)n1`, the molecule was classed as inactive.

Turning to `CNC(=S)S`, the molecule was called inactive.

As to `COc1nc(NC(C)C)nc(NC(C)C)n1`, the molecule was classed as inactive.

Regarding `N#CC(CCc1ccc(Cl)cc1)(Cn1cncn1)c1ccccc1` (stereo unspecified), the result was inactive.

Consider `CCCCNC(=O)OCC#CI`, for which the molecule was called inactive.

Regarding `COP(N)(=O)SC` (stereo unspecified), the molecule was classed as inactive.

`CCOC(=O)CC(SP(=S)(OC)OC)C(=O)OCC` (stereo unspecified): the outcome was inactive.

`COC(=O)C=C(C)OP(=O)(OC)OC`: the call was inactive.

As for `CO/C=C(/C(=O)OC)c1ccccc1Oc1cc(Oc2ccccc2C#N)ncn1`, the call was inactive.

Read-out in another assay: xenobiotic metabolism (CYP1A1), CYP1A1 (gene 1543)
As to the kind of experiment: CLD_CYP1A1_6hr: CellzDirect (CLD) Gene Expression Assay for xenobiotic metabolism (CYP1A1) at 6 hours (AID 2283661).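 On AC50: potency for transcript induction above DMSO vehicle baseline.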
Details: not given
In short, it runs like this: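 Primary human hepatocytes from two donors, compound versus 0.2% DMSO vehicle. CYP1A1 mRNA measured 6 h after dosing by quantitative nuclease protection assay with chemiluminescent read-out; induction fitted relative to DMSO, cytotoxicity flagged by microscopy.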
As to `CC(C)Oc1cc(-n2nc(C(C)(C)C)oc2=O)c(Cl)cc1Cl`, the half-maximal activity concentration (AC50) was 1.57 µM (active).

`O=C(Nc1ccccc1)Nc1ccnc(Cl)c1`: the concentration at half-maximal activity (AC50) is 12.3 µM (active).

Turning to `COC(=O)c1ccccc1C(=O)OC`, the outcome was inactive.

Take `Cc1c(F)c(F)c(COC(=O)C2C(/C=C(\Cl)C(F)(F)F)C2(C)C)c(F)c1F` (stereo unspecified): the molecule was called inactive.

Turning to `C=CCC1=C(C)C(OC(=O)C2C(C=C(C)C)C2(C)C)CC1=O` (stereo unspecified), the call was inactive.

With `C=CC1(C)OC(=O)N(c2cc(Cl)cc(Cl)c2)C1=O` (stereo unspecified), the AC50 is 1.47 µM (active).

Take `Cc1cc(Cl)ccc1OCC(=O)O`: the call was inactive.

`OC(c1ccc(Cl)cc1)(c1cncnc1)c1ccccc1Cl` (stereo unspecified): the result was inactive.

With `Fc1ccc(Oc2ccnc3cc(Cl)cc(Cl)c23)cc1`, the AC50 is 3.13 µM (active).

Take `C=CCC1=C(C)[C@@H](OC(=O)[C@@H]2[C@@H](C=C(C)C)C2(C)C)CC1=O`: the molecule was called inactive.

As to `C#CCOS(=O)OC1CCCCC1Oc1ccc(C(C)(C)C)cc1` (stereo unspecified), the AC50 was 3.67 µM (active).

Take `CS/C(C)=N/OC(=O)N(C)SN(C)C(=O)O/N=C(\C)SC`: the molecule was classed as inactive.

`CCNc1nc(Cl)nc(NC(C)C)n1`: the AC50 is 2.19 µM (active).

Consider `CC1COC(Cn2cncn2)(c2ccc(Oc3ccc(Cl)cc3)cc2Cl)O1` (stereo unspecified), for which the outcome was inactive.

In the case of `COc1nc(C)nc(NC(=O)NS(=O)(=O)c2ccccc2Cl)n1`, the AC50 is 0.00131 µM (active) and the call was inactive.

In the case of `CCCCNC(=O)n1c(NC(=O)OC)nc2ccccc21`, the half-maximal activity concentration (AC50) was 3.66 µM (active).

On to `COP(=S)(OC)Oc1nc(Cl)c(Cl)cc1Cl`, for which the AC50 was 5.29 µM (active).

Turning to `COc1nc(C)nc(NC(=O)NS(=O)(=O)c2ccccc2CCC(F)(F)F)n1`, the AC50 was 1.9 µM (active) and 287 nM (active); the molecule was called inactive.

In the case of `CNC(=S)S`, the molecule was called inactive.

Turning to `COc1nc(NC(C)C)nc(NC(C)C)n1`, the AC50 is 3.97 µM (active).

In the case of `N#CC(CCc1ccc(Cl)cc1)(Cn1cncn1)c1ccccc1` (stereo unspecified), the AC50 is 1.89 µM (active).

For the molecule `CCCCNC(=O)OCC#CI`, the AC50 is 0.851 µM (active) and the result was inactive.

Turning to `COP(N)(=O)SC` (stereo unspecified), the result was inactive.

Regarding `CCOC(=O)CC(SP(=S)(OC)OC)C(=O)OCC` (stereo unspecified), the AC50 is 3.97 µM (active).

In the case of `COC(=O)C=C(C)OP(=O)(OC)OC`, the molecule was called inactive.

A further assay concerns Thyroperoxidase (TPO), gene 54314. Kind of assay: CCTE_Simmons_AUR_rTPO: CCTE's Amplex UltraRed Assay for Thyroperoxidase (TPO) Inhibition, Simmons Lab (AID 2283662).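 On AC50: potency for loss of signal meaning inhibition of peroxidase activity.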
Details: not given
In short, it runs like this:
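Rat thyroid microsomes (5 ug protein) with 25 uM Amplex UltraRed and 300 uM H2O2 in 200 mM phosphate buffer, 30 min at 37C in dark; fluorescence 544/590 nm. Eight concentrations, 5 nM–87.5 uM final, 0.5% DMSO, triplicate biological replicates.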
Turning to `O=C(Nc1ccccc1)Nc1ccnc(Cl)c1`, the AC50 is 27.6 µM (active).

In the case of `C=CCC1=C(C)C(OC(=O)C2C(C=C(C)C)C2(C)C)CC1=O` (stereo unspecified), the AC50 is 33.6 µM (active).

Regarding `C=CCC1=C(C)[C@@H](OC(=O)[C@@H]2[C@@H](C=C(C)C)C2(C)C)CC1=O`, the AC50 was 54 µM (active).

With `CC1COC(Cn2cncn2)(c2ccc(Oc3ccc(Cl)cc3)cc2Cl)O1` (stereo unspecified), the outcome was inactive.

As to `CCCCNC(=O)n1c(NC(=O)OC)nc2ccccc21`, the call was inactive.

In the case of `COP(=S)(OC)Oc1nc(Cl)c(Cl)cc1Cl`, the AC50 was 4.62 µM (active).

As for `CNC(=S)S`, the AC50 was 22 µM (active) and 23 µM (active).

`COP(N)(=O)SC` (stereo unspecified): the AC50 was 30.6 µM (active).

Consider `CCOC(=O)CC(SP(=S)(OC)OC)C(=O)OCC` (stereo unspecified), for which the AC50 is 3.4 µM (active).

On to `COC(=O)C=C(C)OP(=O)(OC)OC`, for which the AC50 is 14 µM (active).

The values above are taken from PubChem BioAssay (EPA / NIEHS).
